# PubChem BioAssay AID1224865 (Sanford-Burnham Center for Chemical Genomics, 2016)
# Hit rate of the full screen: of about 360,000 compounds, about 1,100 (0.31%) were called active. No stated cut-off is given here; in the data, active means activity change above about 30% (passing the limit was not always enough); inactive means the rest. This excerpt belongs to a sample that is enriched for actives.
# Biological target: Hepatocyte nuclear factor 4-alpha (Homo sapiens) (UniProt P41235)
# Assay: HNF4-alpha DNA association modulation – biochemical, fluorescence polarization, FITC-DNA, primary screen (AID 1224865)
# Details: HNF4a-FITC DNA binding, 1 h, at 10 µM, active compounds read high
# Sequence of Hepatocyte nuclear factor 4-alpha (Homo sapiens) (P41235 whole entry, looked up): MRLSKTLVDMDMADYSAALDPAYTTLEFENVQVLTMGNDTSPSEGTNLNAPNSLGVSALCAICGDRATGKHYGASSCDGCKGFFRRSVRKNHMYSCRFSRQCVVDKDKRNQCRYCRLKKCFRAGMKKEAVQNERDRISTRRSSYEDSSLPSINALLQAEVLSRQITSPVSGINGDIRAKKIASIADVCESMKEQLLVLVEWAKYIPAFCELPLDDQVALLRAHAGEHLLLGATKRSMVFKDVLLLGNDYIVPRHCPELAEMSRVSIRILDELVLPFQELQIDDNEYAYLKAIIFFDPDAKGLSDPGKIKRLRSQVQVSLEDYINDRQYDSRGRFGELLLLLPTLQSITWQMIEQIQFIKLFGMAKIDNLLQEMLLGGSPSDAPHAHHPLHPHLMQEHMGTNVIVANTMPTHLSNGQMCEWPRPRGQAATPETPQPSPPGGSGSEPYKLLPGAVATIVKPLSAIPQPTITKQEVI
row,Compound,activity change
1,O=[N+]([O-])c1ccc(N=NNc2ccc([N+](=O)[O-])cc2)cc1,54.8% (active)
2,Cc1nc(SCC(=O)Nc2cc(C)on2)c2c(C)c(C)sc2n1,49.9% (active)
3,COc1ccc(CN2CCCCC2C)cc1OC (stereo not drawn),-0.13% (inactive)
4,CC(=O)NC(CC(=O)Nc1nc(-c2ccccc2)c(C(C)=O)s1)c1ccccc1 (stereo not drawn),0.99% (inactive)
5,CCc1ccc2oc(=O)cc(CN3CCCCC3C)c2c1 (stereo not drawn),39.9% (active)
6,CCOc1ccc(Oc2nc(C)cc(OC)n2)nn1,0.35% (inactive)
7,CCOC(=O)c1cc(NC(=O)c2ccc(Cl)cc2)c(=O)oc1-c1ccccc1,-0.75% (inactive)
8,COC(=O)CSc1ccc2nnc(CCNS(=O)(=O)c3ccc(C)cc3)n2n1,-1.91% (inactive)
9,O=C(COC(=O)/C=C/c1ccc(S(=O)(=O)N2CCCCCC2)cc1)NCc1ccccc1Cl,-2.22% (inactive)
10,C=CC[C@H](CC(=O)N(CCO)Cc1ccccc1)C(=O)N[C@@H](COC(=O)[C@@H](CC=C)Cc1ccc(F)cc1)Cc1ccccc1,2.32% (inactive)
11,C#CCOCCOCCOCCNc1nc(N2CCN(C(=O)C([C@@H](C)O)n3cc([C@@H](N)CCCCN)nn3)CC2)nc(N2CCN(C(=O)[C@H](CCCCN)n3cc(CN)nn3)CC2)n1 (stereo partly drawn),59.9% (active)
12,CC(NC(=O)C(C)(C)C)C(c1cccs1)N1CCN(Cc2ccccc2)CC1 (stereo not drawn),-1.5% (inactive)
13,CN(C)c1ccc(-n2cccc2/C=N/n2cnnc2)cc1,-0.7% (inactive)
14,FC(F)Oc1ccc(NC(=S)NCc2ccco2)cc1Cl,8.22% (inactive)
15,CCc1nnc(NC(=O)CSc2nc(SC)ns2)s1,0.21% (inactive)
16,CC(=O)c1c(C)[nH]c(C(=O)OCC(=O)NCCC(C)C)c1C,-3.31% (inactive)
17,COc1cccc(NS(=O)(=O)c2ccc3[nH]cc(C(=O)NCCCOC(C)C)c(=O)c3c2)c1,0.82% (inactive)
18,Cc1cc(NC(=O)CSc2nc(=O)cc(N)n2-c2ccc(F)cc2)no1,-1.93% (inactive)
19,CCc1ccc(NC(=O)CC2C(=O)NCCN2C(=S)Nc2ccccc2)cc1 (stereo not drawn),1.59% (inactive)
20,Cc1ccc(-c2csc(NC(=O)Cn3[nH]c(=O)c4ccccc4c3=O)n2)cc1,50% (active)

row,Compound,activity change
1,Cc1c(N=Nc2ccc(N(C)C)cc2)c(=O)n(-c2ccccc2)n1C,35.5% (active)
2,N#Cc1ccccc1NC(=O)COc1c(Br)cc(Br)c2cccnc12,-0.16% (inactive)
3,CCCCSCCCNC(=O)C1CCC(CNS(=O)(=O)c2ccc(NC(C)=O)cc2)CC1 (stereo not drawn),2.47% (inactive)
4,CCn1c(/C=C/c2ccc([N+](=O)[O-])o2)nc2ccccc2c1=O,92.1% (active)
5,O=C(COC(=O)CSc1ccccc1)Nc1ccc(F)cc1F,-1.87% (inactive)
6,Cc1ccccc1CN1CCN(C(=O)c2cccc(F)c2)CC1,3.17% (inactive)
7,Cc1ccc(N2C(=O)C(CC(=O)Nc3cccc(F)c3)N(CCc3ccncc3)C2=O)cc1 (stereo not drawn),0.66% (inactive)
8,CCCCCCCNc1nc(Cl)nc(NCCO)n1,1.28% (inactive)
9,COc1ccc(-c2ccc(C(=O)NCCN3CCOCC3)c3occc23)c(C)c1,-3.94% (inactive)
10,NC(=O)Cn1nc([N+](=O)[O-])nc1Oc1ccc(Br)cc1,3.81% (inactive)
11,Cc1ccc(CNC(=O)c2ccc(CS(=O)Cc3cccc(Cl)c3)o2)cc1 (stereo not drawn),1.72% (inactive)
12,CC(=O)N1C(=O)/C(=C2\SC(=S)N(NC(=O)c3ccc(O)cc3)C2=O)c2ccccc21,-1.57% (inactive)
13,COc1ccc2oc(N)nc2c1,0.82% (inactive)
14,CC[n+]1cc(C)ccc1/C=C/c1ccc(N(C)C)cc1,76.1% (active)
15,CC(C)c1ccc(Nc2nnc(SCC(=O)c3nnc(-c4ccccc4)o3)s2)cc1,7.36% (inactive)
16,Cc1cc(C)n2nc(C(=O)Nc3cccc(S(=O)(=O)N4CCOCC4)c3)nc2n1,-1.39% (inactive)
17,COC(=O)c1cccc(N(CC(=O)NCC2CCCO2)C(=O)CCC(=O)Nc2cc(C)on2)c1 (stereo not drawn),2.32% (inactive)
18,N#Cc1ccc(C(=O)Nc2cccc3cccnc23)c(F)c1,43.6% (active)
19,COc1cc(=O)[nH]c(=O)n1C(=O)Cc1ccccc1,2.22% (inactive)
20,CC(C)(C)NC(=O)c1ccc(Cn2cc(C(F)(F)F)ccc2=O)cc1,-4.39% (inactive)

row,Compound,activity change
1,O=C(NCc1ccncc1)c1cccc(NS(=O)(=O)c2ccc(F)c(F)c2)c1,-3.8% (inactive)
2,COc1ccc(NC2=CC(=S)NC(C)(C)C2)cc1,39.2% (active)
3,CC1C(=O)Nc2ccccc2N1C(=O)c1ccc(F)cc1F (stereo not drawn),2.72% (inactive)
4,COc1ccc(CCNS(=O)(=O)c2cn(C)nc2C)cc1,1.38% (inactive)
5,COc1cc(C=NC2CCCCC2)ccc1O,1.88% (inactive)
6,Cn1c2ccccc2c2cc(/C=C(\NC(=O)c3ccccc3)C(=O)NCC(=O)O)ccc21,43.6% (active)
7,Cc1ccc(S(=O)(=O)N2CCC(C)CC2)cc1C(=O)NCc1ccccn1,0.82% (inactive)
8,COc1ccc(-c2cc(C(F)(F)F)nc(S(C)(=O)=O)n2)cc1OC,-0.66% (inactive)
9,Cc1ccccc1OCCOc1ccc([N+](=O)[O-])cc1/C=N/n1cnnc1,0.85% (inactive)
10,CN(C)c1ccc(/C=C2\NC(=S)N(Cc3ccccc3)C2=O)cc1,128% (inactive)
11,COc1ccccc1CCNC(=O)CN1C(=O)NC2(CCCC2)C1=O,1.6% (inactive)
12,CCOCCCNC(=O)Cc1cc(=O)[nH]c(=O)[nH]1,-0.4% (inactive)
13,N[C@@H](Cc1ccccc1)C(=O)N1CCOCC1,2.36% (inactive)
14,C#CCOCCOCCOCCNc1nc(N2CCN(C(=O)[C@H](CO)n3cc([C@@H](N)C(C)C)nn3)CC2)nc(N2CCN(C(=O)[C@H](CCC(=O)O)n3cc([C@@H](N)[C@H](C)CC)nn3)CC2)n1,-0.8% (inactive)
15,O=C(Cn1nnc(-c2ccc(CN3CCOCC3)cc2)n1)NC1CCCCC1,4.12% (inactive)
16,COc1ccc(C(=O)N2CCCCC2c2cc(C(=O)Nc3ccc(F)c(Cl)c3)no2)cc1 (stereo not drawn),-0.55% (inactive)
17,Oc1ccc(/C=N/N(Cc2ccccc2)c2ccccc2)cc1,-0.08% (inactive)
18,Cc1cccc(NS(=O)(=O)c2ccc([N+](=O)[O-])cc2)n1,0.15% (inactive)
